Inconclusive results are not listed. Entries that show only a call come without a potency. Activity calls are given as the source filed them. The call rests on the fitted dose curve; in most records, active means well fitted inhibition curve with a large enough effect; inconclusive means small, poorly fitted or top-dose-only effect; inactive means no such curve, though single readings can be large or run the other way.
Potency means the concentration at half of the fitted maximal effect.

For the assay, the system named is Zika virus NS2B-NS3 protease (unlinked complex). In words: Primary screen GU Rhodamine qHTS for Zika virus inhibitors: Unlinked NS2B-NS3 protease assay (AID 1347159). Further: nearly all actives have a fitted effect of over 60% in size. The following applies: Recombinant ZIKV NS2B-NS3 protease, Rhodamine110 substrate fluorescence; series mostly up to 107 µM. The method in brief:
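Enzyme 25 nM in Tris-HCl pH 8.0 + 0.01% Tween 20; compounds up to 114 microM, 15 min RT dark; + Rhod110 substrate 1.5 microM; read t0 and 15 min; delta fluorescence → % inhibition → 4-parameter Hill fit.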
Regarding `C=C1CC[C@@H]2[C@](C)(CO)[C@H](O)CC[C@@]2(C)[C@@H]1/C=C/C1=CCOC1=O`, the Potency result was “inactive”. In the case of `C=C1C(=O)O[C@@H]2C(OC(=O)/C(C)=C\C)/C(C)=C\C(=O)/C=C(\C)C[C@H](O)[C@@H]12` (some centres undefined) it was “inactive”; in that of `Fc1ccc(N2CCN(CCC3OCCc4ccccc43)CC2)cc1` (centres undefined), “inactive”. On to `COc1ccc2cc3c(NC(=O)c4ccco4)nn(C)c3nc2c1`, for which the Potency result is “inactive”. In the case of `COc1ccc(CNCc2cccc3ccccc23)cc1` it was “inactive”.

Consider `O=C1Nc2nc(-c3c(O)cccc3OCC3CC3)cc([C@@H]3CCCNC3)c2CO1`, for which the Potency result is “inactive”. For `C=C(C)C(=O)O[C@H]1[C@H]2C(=C)C(=O)O[C@@H]2C[C@@H](C)[C@@H]2O[C@@H]2C(=O)[C@](C)(O)[C@@H]1OC(=O)C(=C)C` the value was “inactive”; for `Cn1c(CO)c(-c2ccccc2)c2cc([N+](=O)[O-])ccc21`, “inactive”; for `CCCCOC(=O)NS(=O)(=O)c1sc(CC(C)C)cc1-c1ccc(Cn2ccnc2)cc1`, 31.6 µM (active). For `C=C1C(=O)OC2/C=C(\C)CC/C=C(\C)CC(OC(C)=O)C12` (centres undefined) the value was “inactive”; for `O=C(Nc1ccc(Cl)cc1)C1CCCN(C(=O)c2cccc(-c3ccco3)c2)C1` (centres undefined), “inactive”. In the case of `CC[C@H]1CN(c2nc(N)c(C(N)=O)nc2Cl)CCN1C1CCN(Cc2ccc(Cl)cc2)CC1` it was “inactive”. Consider `N#Cc1cc(C2=Nc3ccc(Br)cc3NC(=O)C2)ccn1`, for which the Potency result was “inactive”.

On to `COc1cc2c(cc1OCCCN1CCCC1)N=C(N)C21CCC1`, for which the Potency result was “inactive”. For `O=C(Nc1cccc(C(F)(F)F)c1)Nc1ccc(Br)cc1-c1nn[nH]n1` the value was 3.16 µM (active); for `CC(C)C[C@@H](C(=O)N[C@@H](Cc1ccc(OCc2ccccc2)cc1)C(=O)NC(C)(C)C)N(C)Cc1ccc(C(C)(C)C)cc1`, “inactive”. For `CC(=O)O[C@@H]1[C@@H](OC(C)=O)[C@H](C)O[C@@H](O[C@H]2[C@@H]3C=CO[C@@H](O[C@@H]4O[C@H](CO)[C@@H](O)[C@H](O)[C@H]4O)[C@@H]3[C@@]3(CO)O[C@@H]23)[C@@H]1OC(=O)/C=C/c1ccccc1` the value was “inactive”. As to `COc1ccc(C2(N(C)C(=O)c3ccc(NC(=O)c4ccco4)cc3)CCOCC2)cc1`, the Potency result is “inactive”. Turning to `COC(=O)c1cc2c(C(F)(F)F)cc(-c3ccccc3)cc2n1O`, the Potency was 12.6 µM (active).

`COc1cc(F)c(F)c(Nc2ccc(I)cc2F)c1NS(=O)(=O)C1(CC(O)CO)CC1` (centres undefined): the Potency entry is “inactive”. In the case of `C=C(C)C(=O)O[C@H]1[C@H]2C(=C)C(=O)O[C@@H]2/C=C(\CO)CC/C=C(/C=O)[C@@H]1O` it was “inactive”; in that of `Cn1cc(-c2ccc3c(c2)CCN3C(=O)Cc2cccc(C(F)(F)F)c2)c2c(N)ncnc21`, “inactive”.

Regarding `CN1CCN(c2ccc(Nc3cc(-c4cccc(-n5ccc6cc(C7CC7)cc(F)c6c5=O)c4CO)cn(C)c3=O)nc2)CC1`, the Potency entry is “inactive”. For `O=C(NCCN1CCN(c2cccc3c2OCCO3)CC1)c1ccc(F)cc1` the value was “inactive”; for `Cc1ccc(N2CCN(S(=O)(=O)N3CCCCC3)CC2)c(C)c1`, “inactive”. For `CCCn1cc2c(nc(NC(=O)Nc3ccc(OC)cc3)n3nc(-c4ccco4)nc23)n1` the value was “inactive”; for `O=S(=O)(Nc1ccccc1N1CCCCC1)c1ccc(Cl)s1`, “inactive”.

For the molecule `O=C(NCCCc1ccccc1)C1CCC(CNS(=O)(=O)c2cccc3nsnc23)CC1` (centres undefined), the Potency entry is “inactive”. In the case of `COc1c2c(c(C)c3c1C(=O)OC3)O[C@@]1(C)C[C@@H](OC(C)=O)[C@]34O[C@](OC)(CC[C@]3(C)[C@H]1C2)OC4(C)C` it was “inactive”; in that of `CCC(C)c1ccc(NC(=O)Cn2cnc3c2c(=O)n(C)c(=O)n3C)cc1` (centres undefined), “inactive”. For `CC1(C)CCCC2(C)C1C(=O)C=C(C(=O)O)C2(O)C(=O)O` (centres undefined) the value was “inactive”. In the case of `CCOc1ccc(Cc2nc(-c3c(C)nc4ccccn34)cs2)cc1` it was “inactive”; in that of `Cc1cc(-c2nc3cc(F)ccc3s2)ccc1NC(=O)[C@@H](N)CCCCN`, “inactive”.

For `O=c1cc(NCCCN[C@@H]2CCOc3c(Br)cc(Br)cc32)[nH]c2ccsc12`, the Potency result is “inactive”. For `CCCCNc1ncc(-c2ccc(CN3CCOCC3)cn2)c(NC2CCC(O)CC2)n1` (centres undefined) the value was “inactive”; for `CCC(C)C(=O)O[C@H]1[C@@H](OC(=O)c2ccoc2)C[C@](C)(O)[C@]23OC(C)(C)[C@H](C[C@H](OC(=O)c4ccoc4)[C@]12COC(C)=O)[C@H]3OC(C)=O` (some centres undefined), “inactive”. In the case of `O=S(=O)(NCc1cccc2ccccc12)c1cc(Cl)c(Oc2cccc(N3CCNCC3)c2)s1` it was “inactive”. On to `C=C1CC[C@@H]2[C@](C)(CO)[C@H](O)CC[C@@]2(C)[C@@H]1C/C=C1/C(=O)OCC1O` (some centres undefined), for which the Potency result was “inactive”. For `Nc1cccc(CNC(=O)c2ccc(Oc3ccc(OCc4cccc(F)c4)cc3)nc2)c1` the value was “inactive”.

These data come from PubChem BioAssay (NCATS).
